Test results as given in PubChem BioAssay (NCATS).
“And” between values parts separate entries of the source, which are not always exact repeats. Equal entries are not always repeated. Inconclusive results are not listed. The source made the active and inactive calls. Unless noted, the call rests on the fitted dose curve; in most records, active means well fitted curve in the direction sought with a large enough effect; inconclusive means small, poorly fitted or top-dose-only effect, or another doubt; inactive means no such curve, though single readings can be large; an effect the other way counts as inactive or inconclusive.

Tests used:
[1] = qHTS for Inhibitors of the Functional Ribonucleoprotein Complex (vRNP) of Lassa (LASV) Arenavirus: LASV Primary Screen - GLuc reporter signal (AID 1347082; calls by dose curve; tested in HEK293 reporter line; further: series mostly up to about 57 µM; nearly all actives have a fitted effect of over 60% in size)
[2] = qHTS for Inhibitors of the Functional Ribonucleoprotein Complex (vRNP) of Lassa (LASV) Arenavirus: Viability assay - alamar blue signal for LASV Primary Screen (AID 1347083; calls by dose curve; tested in HEK293 reporter line; further: series mostly up to about 57 µM; nearly all actives have a fitted effect of over 80% in size)
[3] = qHTS for Inhibitors of the Functional Ribonucleoprotein Complex (vRNP) of Lymphocytic Choriomeningitis Arenaviruses (LCMV): Viability assay - alamar blue signal for LCMV Primary Screen (AID 1347085; calls by dose curve; tested in HEK293 reporter line; further: series mostly up to about 57 µM; nearly all actives have a fitted effect of over 80% in size)
[4] = target: Nucleoprotein (Lymphocytic choriomeningitis virus (strain Armstrong)) (UniProt P09992); assay: qHTS for Inhibitors of the Functional Ribonucleoprotein Complex (vRNP) of Lymphocytic Choriomeningitis Arenaviruses (LCMV): LCMV Primary Screen - GLuc reporter signal (AID 1347086; calls by dose curve; further: series mostly up to about 57 µM; nearly all actives have a fitted effect of over 70% in size)
[5] = target: Nuclear receptor subfamily 1 group I member 3 (Homo sapiens) (UniProt Q14994); assay: Primary qHTS for antagonist of constitutive androstane receptor (CAR) against the NCATS DSHEA and TCM libraries (AID 1794836); further: series mostly up to about 40 µM
Summary of the method: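 HepG2 cells stably carrying hCAR and a CYP2B6 luciferase reporter (2,500 cells/well) attached for 5 h, then received compounds with 48 uM CITCO for 24 h at 37C. ONE-Glo luminescence read antagonism; CellTiter-Fluor (405/540 nm) gave viability.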

[6] = KB-8-5-11 P-gp reporter qHTS against the NCATS DSHEA and TCM libraries (AID 1919977)
Summary of the method: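 CellTiter-Glo luminescence after ~72 h exposure at 37C gave viability of KB-8-5-11 cells, the P-gp-overexpressing subline. Substances were titrated; colchicine was omitted from assay medium.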

[7] = target: Cytochrome P450 3A4 (Homo sapiens) (UniProt P08684); assay: qHTS Assay for Inhibitors and Substrates of Cytochrome P450 3A4 (AID 884); further: nearly all actives have a fitted effect of over 50% in size; further: potency means the concentration at half of the fitted maximal effect
Summary of the method: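 Luminescent readout of luciferin produced by CYP3A4 (20 nM) dealkylation of Luciferin-PPXE, 25 uM (its KM). NADPH-driven reaction ran 60 min at RT after 10 min compound preincubation; data scaled to 57 uM ketoconazole as 100% inhibition.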

[8] = MultiTox-Fluor Cytotoxicity Assay - LYMP1-003 - Dead Cells (AID 961); further: nearly all actives have a fitted effect of over 70% in size
Summary of the method: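 Dead-cell protease release, detected as bis-AAF-R110 fluorescence at 485/520 nm, was measured in LYMP1-003 cells after 16 h compound treatment at 37 C. AC50 values came from Hill-modeled qHTS curves normalized to DMSO (0%) and 15 uM tetraoctylammonium bromide (100%).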

[9] = Cell Viability - LYMP1-003 - Assay at 40 hr (AID 964); further: series mostly up to about 92 µM; nearly all actives have a fitted effect of over 60% in size
Summary of the method: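 Acute toxicity is scored as a concentration-dependent loss of intracellular ATP in LYMP1-003 cells (2500/well, complete medium) after 40 hr at 37 C, measured by CellTiter-Glo luminescence; AC50 values derive from standard Hill modelling.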

[10] = Cell Viability - LYMP2-010 (AID 981);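 further: cells exposed to compound for 24 hours at 37 °C; nearly all actives have a fitted effect of over 55% in size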
Summary of the method: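 This 24 hr viability screen uses LYMP2-010 lymphoblastoid cells, quantifies ATP via luciferase luminescence, and derives AC50 from Hill fits of qHTS concentration-response data.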

[11] = target: Nuclear receptor ROR-gamma (Homo sapiens) (UniProt P51449); assay: qHTS assay for small molecule antagonists of the retinoid-related orphan receptor gamma (ROR-gamma) signaling pathway (AID 651802);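 further: CHO cells with doxycycline-induced ROR-gamma expression; luciferase reporter luminescence driven by ROR response element; series mostly up to about 92 µM; nearly all actives have a fitted effect of over 60% in size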
Summary of the method: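 Doxycycline-induced reporter activity in engineered CHO cells (TET-inducible ROR, RORE-LUC) was measured by luminescence after 16hr compound exposure at 37C.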

[12] = Validation screen for inhibitors of Lassa infection (AID 463096; calls by dose curve; further: potency means the concentration at half of the fitted maximal effect)
[13] = target: M-phase phosphoprotein 8 (Homo sapiens) (UniProt Q99549); assay: qHTS Validation Assay for Inhibitors for MPP8 Chromodomain Interactions with Methylated Histone Tails (AID 488949);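 further: AlphaScreen signal from MPP8 chromodomain bound to biotinylated H3K9me3 peptide; top concentration of the series differs between compounds; nearly all actives have a fitted effect of over 55% in size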
Summary of the method: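 AlphaScreen read-out: streptavidin donor and nickel chelate acceptor beads (final 10 ug/mL), 30 min in the dark at RT. Complex of 50 nM MPP8 and 50 nM b-H3(1-18)K9me3 peptide had been exposed to compounds for 30 min beforehand.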

[14] = Inducers of the Endoplasmic Reticulum Stress Response (ERSR) in human glioma: Validation (AID 504836)
Summary of the method: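 Stably transfected U87-MG human glioma cells carrying a GRP78-based luminescent sensor were seeded at 1000 cells/well, pin-dosed with compounds and incubated 16 h. Luciferase reagent was then added, and end-point luminescence was read after 10 min at room temperature.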

[15] = target: Peroxisome proliferator-activated receptor delta (Homo sapiens) (UniProt Q03181); assay: qHTS assay for small molecule agonists of peroxisome proliferator-activated receptor delta signaling (AID 588534; calls by dose curve)
Summary of the method: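 EC50 and efficacy values derive from Hill fits of a concentration series in a beta-lactamase reporter cell assay. Exposure is 18 hrs at 37 C, with CCF4 fluorescence as the readout.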

[16] = qHTS assay for small molecule agonists of the antioxidant response element (ARE) signaling pathway (AID 651741; active means well fitted activation curve with a large enough effect in the signal ratio; the % refers to the signal ratio; further: potency means the concentration at half of the fitted maximal effect)
Summary of the method: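 Beta-lactamase reporter expression driven by the antioxidant response element in HepG2 cells was detected by fluorescence with LiveBLAzer B/G FRET substrate (2 h, room temperature) following 16 h compound treatment at 37 C.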

[17] = target: Cytochrome P450 3A4 (Homo sapiens) (UniProt P08684); assay: qHTS Assay for Activators of Cytochrome P450 3A4 (AID 885); further: nearly all actives have a fitted effect of over 65% in size
Summary of the method: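 Luminescent readout of luciferin formed from 25 uM Luciferin-PPXE (KM level) by 20 nM CYP3A4 in 200 mM KPO4, with 60 min NADPH-driven reaction at room temperature after 10 min compound exposure. Ketoconazole (57 uM) defined 100% inhibition.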

[18] = target: Alpha-galactosidase (Coffea arabica) (UniProt Q42656); assay: Counterscreen for Glucocerebrosidase Inhibitors: qHTS Assay for Coffee Bean alpha-Galactosidase at pH 4.5 (AID 957); further: series mostly up to about 77 µM
Summary of the method: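 Quantitative HTS of compounds (0.7 nM to 77 uM) against coffee bean alpha-galactosidase at pH 4.5, measuring 4-methylumbelliferone fluorescence released from 80 uM substrate.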

[19] = target: Alpha-galactosidase (Coffea arabica) (UniProt Q42656); assay: Counterscreen for Glucocerebrosidase Inhibitors: qHTS Assay for Coffee Bean alpha-Galactosidase at pH 5.9 (AID 998)
Summary of the method: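 In 50 mM citric acid pH 5.9 with 0.005% Tween-20, coffee bean enzyme hydrolyses 80 uM 4-MU alpha-D-galactopyranoside over 20 min at RT. Activity is normalized to controls; AC50 comes from Hill-modelled concentration-response data.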

Measured: Potency

Chain of M-phase phosphoprotein 8 (Homo sapiens) (Q99549 whole entry, looked up): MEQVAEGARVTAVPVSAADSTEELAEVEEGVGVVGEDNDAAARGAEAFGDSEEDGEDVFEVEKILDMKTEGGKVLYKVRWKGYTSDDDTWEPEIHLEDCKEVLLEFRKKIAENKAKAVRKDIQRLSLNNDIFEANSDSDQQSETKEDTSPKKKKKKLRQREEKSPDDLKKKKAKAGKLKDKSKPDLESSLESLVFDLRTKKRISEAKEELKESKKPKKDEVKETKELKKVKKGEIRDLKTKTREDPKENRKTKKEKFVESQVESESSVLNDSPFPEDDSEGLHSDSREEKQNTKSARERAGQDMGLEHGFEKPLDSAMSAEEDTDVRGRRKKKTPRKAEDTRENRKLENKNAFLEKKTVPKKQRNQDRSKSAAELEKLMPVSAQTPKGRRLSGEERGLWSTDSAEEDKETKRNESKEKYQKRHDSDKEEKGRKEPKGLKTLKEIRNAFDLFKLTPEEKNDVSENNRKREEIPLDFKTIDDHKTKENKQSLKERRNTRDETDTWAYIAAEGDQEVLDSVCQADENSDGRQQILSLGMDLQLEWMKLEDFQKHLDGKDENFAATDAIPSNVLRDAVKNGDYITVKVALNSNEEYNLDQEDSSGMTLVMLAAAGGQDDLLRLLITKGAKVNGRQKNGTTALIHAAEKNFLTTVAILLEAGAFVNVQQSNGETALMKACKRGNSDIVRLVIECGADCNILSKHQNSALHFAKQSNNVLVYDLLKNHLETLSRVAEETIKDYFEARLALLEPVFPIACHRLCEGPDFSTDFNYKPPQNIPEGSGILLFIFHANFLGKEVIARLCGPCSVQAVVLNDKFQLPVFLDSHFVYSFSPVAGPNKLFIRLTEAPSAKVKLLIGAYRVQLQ
Chain of Peroxisome proliferator-activated receptor delta (Homo sapiens) (Q03181 whole entry, looked up): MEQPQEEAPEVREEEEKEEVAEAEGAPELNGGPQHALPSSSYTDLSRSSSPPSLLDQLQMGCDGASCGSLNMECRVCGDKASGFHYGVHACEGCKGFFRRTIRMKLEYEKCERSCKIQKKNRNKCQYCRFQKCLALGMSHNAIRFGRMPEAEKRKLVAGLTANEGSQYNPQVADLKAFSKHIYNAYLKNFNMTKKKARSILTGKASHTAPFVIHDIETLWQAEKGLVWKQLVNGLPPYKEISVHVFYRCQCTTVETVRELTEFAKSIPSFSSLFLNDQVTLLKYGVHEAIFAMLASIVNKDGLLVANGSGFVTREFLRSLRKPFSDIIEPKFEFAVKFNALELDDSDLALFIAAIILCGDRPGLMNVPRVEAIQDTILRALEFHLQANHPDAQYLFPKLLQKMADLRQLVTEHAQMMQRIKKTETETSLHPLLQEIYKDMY
Chain of Nuclear receptor subfamily 1 group I member 3 (Homo sapiens) (Q14994 whole entry, looked up): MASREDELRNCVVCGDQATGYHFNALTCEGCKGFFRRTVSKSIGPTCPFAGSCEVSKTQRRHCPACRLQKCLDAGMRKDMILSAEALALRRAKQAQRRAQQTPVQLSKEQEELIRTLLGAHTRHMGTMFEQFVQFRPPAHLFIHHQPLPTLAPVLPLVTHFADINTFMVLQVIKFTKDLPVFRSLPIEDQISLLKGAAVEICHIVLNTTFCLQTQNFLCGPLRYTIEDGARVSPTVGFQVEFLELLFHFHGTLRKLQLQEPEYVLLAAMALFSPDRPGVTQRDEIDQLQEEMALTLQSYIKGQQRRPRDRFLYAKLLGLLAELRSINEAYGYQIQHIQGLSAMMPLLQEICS
Chain of Nuclear receptor ROR-gamma (Homo sapiens) (P51449 whole entry, looked up): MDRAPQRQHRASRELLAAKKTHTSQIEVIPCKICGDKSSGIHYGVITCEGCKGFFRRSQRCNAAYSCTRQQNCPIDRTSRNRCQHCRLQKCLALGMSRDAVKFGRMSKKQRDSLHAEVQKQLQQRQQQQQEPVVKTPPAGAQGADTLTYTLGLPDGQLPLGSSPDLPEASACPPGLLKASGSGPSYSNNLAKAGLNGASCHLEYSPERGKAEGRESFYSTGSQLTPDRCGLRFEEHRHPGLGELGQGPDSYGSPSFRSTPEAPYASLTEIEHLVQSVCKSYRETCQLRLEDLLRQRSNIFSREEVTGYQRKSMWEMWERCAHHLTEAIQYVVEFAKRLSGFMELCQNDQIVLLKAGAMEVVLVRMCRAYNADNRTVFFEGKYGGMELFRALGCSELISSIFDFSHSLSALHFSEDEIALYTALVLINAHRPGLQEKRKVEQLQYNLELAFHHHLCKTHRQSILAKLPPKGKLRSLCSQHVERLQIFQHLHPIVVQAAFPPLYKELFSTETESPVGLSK
Chain of Nucleoprotein (Lymphocytic choriomeningitis virus (strain Armstrong)) (P09992 whole entry, looked up): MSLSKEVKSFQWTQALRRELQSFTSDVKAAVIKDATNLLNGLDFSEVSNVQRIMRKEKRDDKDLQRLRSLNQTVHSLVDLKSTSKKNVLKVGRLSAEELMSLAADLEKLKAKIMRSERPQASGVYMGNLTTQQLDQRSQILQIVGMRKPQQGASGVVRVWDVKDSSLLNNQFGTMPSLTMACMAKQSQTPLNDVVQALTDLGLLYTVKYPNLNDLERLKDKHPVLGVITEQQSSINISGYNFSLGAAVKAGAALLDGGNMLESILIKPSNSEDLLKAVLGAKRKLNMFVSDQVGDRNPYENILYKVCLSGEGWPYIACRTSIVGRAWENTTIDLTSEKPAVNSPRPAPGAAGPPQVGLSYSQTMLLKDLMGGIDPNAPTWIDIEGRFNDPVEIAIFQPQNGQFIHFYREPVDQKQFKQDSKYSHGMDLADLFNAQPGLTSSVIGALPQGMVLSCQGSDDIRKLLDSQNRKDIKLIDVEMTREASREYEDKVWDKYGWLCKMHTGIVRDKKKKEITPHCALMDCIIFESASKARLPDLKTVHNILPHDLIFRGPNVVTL
Chain of Cytochrome P450 3A4 (Homo sapiens) (P08684 whole entry, looked up): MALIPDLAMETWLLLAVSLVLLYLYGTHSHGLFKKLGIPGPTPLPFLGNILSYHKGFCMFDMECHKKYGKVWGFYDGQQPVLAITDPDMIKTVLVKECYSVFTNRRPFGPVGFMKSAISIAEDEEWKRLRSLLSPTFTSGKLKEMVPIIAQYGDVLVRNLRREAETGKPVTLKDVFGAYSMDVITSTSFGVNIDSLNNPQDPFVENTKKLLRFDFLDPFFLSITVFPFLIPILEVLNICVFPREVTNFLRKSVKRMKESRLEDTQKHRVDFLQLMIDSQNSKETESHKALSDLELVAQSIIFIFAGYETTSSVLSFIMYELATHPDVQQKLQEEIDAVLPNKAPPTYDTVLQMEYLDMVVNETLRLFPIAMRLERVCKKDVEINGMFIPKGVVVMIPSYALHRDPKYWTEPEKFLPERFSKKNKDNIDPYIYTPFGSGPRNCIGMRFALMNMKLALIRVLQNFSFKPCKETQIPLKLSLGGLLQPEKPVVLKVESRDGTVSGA
Chain of Alpha-galactosidase (Coffea arabica) (Q42656 whole entry, looked up): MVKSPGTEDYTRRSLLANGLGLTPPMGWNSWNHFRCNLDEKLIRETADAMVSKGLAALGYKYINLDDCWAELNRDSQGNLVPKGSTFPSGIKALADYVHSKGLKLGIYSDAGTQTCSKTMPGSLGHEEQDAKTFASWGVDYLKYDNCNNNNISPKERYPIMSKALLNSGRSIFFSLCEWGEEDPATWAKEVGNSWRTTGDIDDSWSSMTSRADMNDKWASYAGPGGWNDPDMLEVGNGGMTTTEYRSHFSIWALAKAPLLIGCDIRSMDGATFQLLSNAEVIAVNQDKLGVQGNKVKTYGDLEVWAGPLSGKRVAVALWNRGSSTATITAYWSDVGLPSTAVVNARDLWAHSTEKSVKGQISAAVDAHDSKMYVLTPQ

CCCCCC(=O)CC
inactive: [1] | [2] | [3] | [4] | [5] | [6]

CC(C)COC(=O)c1ccccc1C(=O)OCC(C)C
inactive: [7] | [8] | [9] | [10] | [11] | [1] | [2] | [3] | [4]

CC(=O)N[C@H](C(=O)O)C(C)(C)SN=O
inactive: [12] | [1] | [2] | [3] | [4]

CC1=CCC(O)(C(C)C)CC1 (stereo unspecified)
inactive: [1] | [2] | [3] | [4] | [6]

C=C(C)[C@@H]1CC=C(C=O)CC1
inactive: [1] | [2] | [3] | [4] | [6]

CN1[C@@H](CC(=O)c2ccccc2)CCC[C@H]1C[C@H](O)c1ccccc1
inactive: [12] | [13] | [14] | [1] | [2] | [3] | [4]

CCOC(=O)c1ccccc1N
inactive: [7] | [8] | [9] | [10] | [15] | [16] | [11] | [1] | [2] | [3] | [4]

O=C(/C=C/c1ccc(O)c(O)c1)OCCc1ccccc1
inactive: [12] | [1] | [2] | [3] | [4]

CNc1ncnc2c1ncn2[C@H]1C[C@H](OP(=O)(O)O)[C@@H](COP(=O)(O)O)O1
inactive: [12] | [1] | [2] | [3] | [4]

O=c1cc(-c2ccc(O)c(O)c2)oc2cc(O)cc(O)c12
inactive: [17] | [1] | [2] | [3] | [4] | [5] | [6]
active: [7] 15.8 µM

CC(C)(C)c1ccc(S(=O)(=O)/C=C/C#N)cc1
active: [12] 11.2 µM
inactive: [1] | [2] | [3] | [4]

O=c1cc(-c2ccc(O)cc2)oc2cc(O)cc(O)c12
inactive: [18] | [14] | [1] | [2] | [3] | [4] | [5] | [6]

Oc1ccccc1Cl
inactive: [7] | [8] | [9] | [10] | [15] | [16] | [1] | [2] | [3] | [4]

COC1=CC(=O)OC(CCc2ccc3c(c2)OCO3)C1 (stereo unspecified)
active: [7] 2 µM
inactive: [17] | [8] | [16] | [11] | [1] | [2] | [3] | [4]

CCNC(=O)[C@H]1O[C@@H](n2cnc3c(N)nc(NCCc4ccc(CCC(=O)O)cc4)nc32)[C@H](O)[C@H]1O
inactive: [12] | [1] | [2] | [3] | [4]

O=c1cc(O)cc(/C=C/c2ccc(O)c(O)c2)o1
inactive: [12] | [1] | [2] | [3] | [4]

OCC1NCC(O)C(O)C1O (stereo unspecified)
inactive: [12] | [1] | [2] | [3] | [4]

O=C(O)c1ccccc1
inactive: [1] | [2] | [3] | [4] | [6]

Nc1nc2[nH]c(=O)cnc2c(=O)[nH]1
inactive: [18] | [19] | [12] | [14] | [1] | [2] | [3] | [4]

COc1cc([C@@H]2c3cc4c(cc3[C@H](O)C3COC(=O)[C@@H]32)OCO4)cc(OC)c1OC (stereo partly specified)
inactive: [12] | [13] | [14] | [1] | [2] | [3] | [4]

CC(C)c1ccc(C=O)cc1
inactive: [1] | [2] | [3] | [4] | [6]

C=CC(=C)CCC=C(C)C
inactive: [15] | [1] | [2] | [3] | [4] | [6]

CO/N=C(\C(=O)N[C@@H]1C(=O)N2C(C(=O)O)=C(CSc3nc(=O)c(O)nn3C)CSC12)c1csc(N)n1 (stereo partly specified)
inactive: [12] | [1] | [2] | [3] | [4]

C=C(C)C1CC=C(C(=O)O)CC1 (stereo unspecified)
inactive: [12] | [1] | [2] | [3] | [4]

CNCCC(Oc1ccccc1C)c1ccccc1 (stereo unspecified)
inactive: [12] | [1] | [2] | [3] | [4]

Brc1c(Br)c(Br)c2n[nH]nc2c1Br
active: [7] 3.16 µM
inactive: [17] | [18] | [19] | [12] | [13] | [14] | [1] | [2] | [3] | [4]

c1ccc(Nc2ccc3ccccc3c2)cc1
inactive: [17] | [8] | [9] | [10] | [15] | [11] | [1] | [2] | [3] | [4]
active: [16] 42.2 µM and 54.5 µM
